The test concerns PPARg homodimer (NR concentration 180 nM). As to the kind of experiment: PBM binding z-score (relative to random genomic background probes); higher = stronger binding; sequences stand for … in GC…GCGATTGACAGCGTAGAATGAAGG
The procedure, abridged: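 Regression normalization was applied to scanned fluorescence from custom Agilent 4×180K protein-binding microarrays. Before scanning, arrays were incubated 1 h with ligand-free nuclear receptor dimers, and binding was detected with antibodies against each partner (one per run). Binding z-scores use the random background probes as reference.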
As to AGTCGAAGTTCACTAGGTAACGTAAGATTCAGCT, the PBM binding z-score is 0.849.

Regarding GCTAGTTGGTCCGTAAAAGGTCACACACCGGTCG, the PBM binding z-score was 2.89.

Consider CGAACTAGGTCAGAACAGGACAGTGAAGGATGAT, for which the PBM binding z-score was 0.92.

As to CGAAATAGGTCAGAACAGGACAGTGAAGGATGAT, the PBM binding z-score turned out to be 1.47.

The sequence TAGCCTAGGTCATTCTGGGGCCAGTATAGAAAGC had a PBM binding z-score of 0.886.

With ATACCAAGGTGATCGTGACGTCGTTGATACTAAC, the PBM binding z-score worked out at 0.477.

As to CGTCCAAGGTCAAGGTTAGTGAAAGAGACTCGAA, the PBM binding z-score was determined as 2.5.

With TCGAGTAGGTTAGTCGGGGGATTCAGCCAACATA, the PBM binding z-score was found to be 0.49.

The sequence GCTCGGAGGGCAAGGTCAGAGCTTTGTCCGTAGA yielded a PBM binding z-score of 2.03.

Turning to CCGAGTAGGTTATGGGGCATTCATGCAACGGTGA, the PBM binding z-score is 0.908.

For the sequence ACTAGCAGTCCAAGGGTCACTCAAGATTAGTCCG, the PBM binding z-score was found to be 1.69.

Sequence ATCGAAAGGTCCTGAGGTGAGTATACAGAAAGGC gave a PBM binding z-score of 0.413.

In turn, AGTCAAAGTTCACTTGGTAACGTAAGATTCAGCT registered a PBM binding z-score of 1.76.

The sequence TCTAGCACGCCAGAGGGTCACTCAAGAGGTACGG showed a PBM binding z-score of 0.566.

In the case of CCAACTAGGTCAAGGTCAAAGTCGGTTTGTGCCA, the PBM binding z-score was 4.31.

In the case of TCAGACAGGTGAAGGTAACACAGGTACGCAGTCG, the PBM binding z-score was 1.19.

TTACCAAGGTGAGCTGAGGTCGTCGATCCAACTC displayed a PBM binding z-score of -0.188.

As for TCATATAGGTAAATGCTAGGTGAGAGTCCGATCT, the PBM binding z-score turned out to be 0.0695.

The sequence TCTTGTAGATTAAAGGTTAAGAAAGCCGAAGCCT came in with a PBM binding z-score of 1.17.

As for TCAGACAGGTGCAGGTAACTCAGGTACGCAGTCG, the PBM binding z-score was -0.207.

Consider CGTCAAAGTTCAACTAAAGTAACGTAAAGCACGC, for which the PBM binding z-score turned out to be 3.19.

The sequence AATACAGGGTCACTAGGCCAGACTAGGTACGAAT displayed a PBM binding z-score of 1.28.

TTACCATGGTGAGCTGAGGTCGTTGATCCAACTC returned a PBM binding z-score of -0.916.

With CAGCCTAGGTCAGGGCCAGTAAAGGAGGAACGTT, the PBM binding z-score is 0.652.

TCTTGTAGATCAATAGAGTTTAAGAAAGTGCGCT came in with a PBM binding z-score of -0.192.

For TCGAGGAGGTTACCAATGGGGCATTCAGCTTTCT, the PBM binding z-score was determined as 0.8.

Sequence CGTCCAAGGTCAGAGATGTCAGTGAATGCCGAGT yielded a PBM binding z-score of 0.984.

On to CACACTAGGTCACGAAAGGTCAAAGTCGAATGAC, for which the PBM binding z-score stood at 5.51.

With GATACAGGGTCAGCTAGAGGCAAGAGTATGGAAA, the PBM binding z-score turned out to be 0.979.

Regarding CGAACTAGGTCACAACAGGACAGTGAAGGATGAT, the PBM binding z-score came out at 1.54.

For ATATGTAGGTTTAGGGTCATTCAGGTTGGTTCGC, the PBM binding z-score amounted to 2.95.

CCGACTGGGGCAAGGTTAGCATAACGCACAGCCA gave a PBM binding z-score of 0.409.

CGTCCAAGGTCATCGGAGGTCAGTGAAGACAGAT: the PBM binding z-score is 6.99.

Regarding TCTCGGAGGACACGAAAGGTCAGAGTTCGACATC, the PBM binding z-score is 3.27.

On to CCTACTGGCCCACGAAAGGTCATTGATTCAGTGA, for which the PBM binding z-score came to 3.

TCATATAGGTAAAGGCGAAAGTCGAACGATATGA returned a PBM binding z-score of 0.221.

For CAAACTAGGTCAGAGAGGTCAAAGTCCGTGCGTA, the PBM binding z-score was 4.15.

TAGCCTAGGTCAGATCGGGCCAGTATCCGCTATA returned a PBM binding z-score of 0.0691.

In turn, CTCGAAAGGCCGGTTGAGGTGAGTATACGGATAA showed a PBM binding z-score of -1.35.

For the origin of these results see the supplement of paper PMC6555819.
